# According to the supplement of paper PMC10681739:
# Biological target: RUNX1 (UniProt Q01196)
# Assay: RUNX1 binding intensity (PBM fluorescence), RUNX1 alone (arbitrary fluorescence units); higher = stronger binding
# Conditions: RUNX1 concentration 2 nM; ETS1 concentration 0 nM
# Method: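 Cooperative gcPBM on 36-bp genomic probes with neighbouring ETS1 and RUNX1 sites. Recombinant human RUNX1 (2 nM) was incubated alone or with ETS1 (25 nM) and detected with anti-RUNX1 antibody plus Alexa488 secondary. Values are medians over 4 replicate spots; the RUNX1+ETS1 data were normalised to the RUNX1-only data. The probes sit in constant array flanks that are not printed.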
# 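Further: Full-length recombinant human RUNX1 bound to double-stranded 36-bp genomic probes on a high-density microarray, scored as Alexa488 fluorescence per spot via anti-RUNX1 antibody, median of four replicate spots.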
# RUNX1, sequence (Q01196 whole entry): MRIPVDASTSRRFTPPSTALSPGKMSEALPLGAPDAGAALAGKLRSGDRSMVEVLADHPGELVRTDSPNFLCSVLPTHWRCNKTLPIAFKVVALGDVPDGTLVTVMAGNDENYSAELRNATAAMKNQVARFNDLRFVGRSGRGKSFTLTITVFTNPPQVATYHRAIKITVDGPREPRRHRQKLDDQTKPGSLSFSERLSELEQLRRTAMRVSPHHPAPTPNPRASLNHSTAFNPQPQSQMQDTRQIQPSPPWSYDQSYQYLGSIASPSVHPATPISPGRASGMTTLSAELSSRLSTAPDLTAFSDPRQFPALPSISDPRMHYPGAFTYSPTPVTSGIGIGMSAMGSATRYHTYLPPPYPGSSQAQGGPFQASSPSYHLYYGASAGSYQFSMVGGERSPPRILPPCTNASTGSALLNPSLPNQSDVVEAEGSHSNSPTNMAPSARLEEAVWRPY
row,Sequence,RUNX1 binding intensity
1,GGGAGGTCACATCCTGCCCGCGGTCTCAGAAAAGCT,782
2,ATTTCCATTTCCGGACTCTTCTCCTGCCCGCAGGGC,1220
3,CTCTAGAGGCTTCCTGCCCAACCACCAAGAAAAAGC,817
4,TGAGCAAGTTCCTTCCTGTCTGTGGTCCAGGGTTTA,747
5,ACGTCAGCATCCGCCGGGCTCGCGGTAAGGTGTGAG,736
6,CAACACAGGATGTGCAGTATTATACCGCAAAGCACT,1150
7,TTCTTCCGGCAACTGCTGCTGAGGCTGCGGTGGCGG,799
8,GGCTTCCGCCGCCACCACTGCCCCTCAACCGCCACG,1110
9,AGTGGCTACCACTTCCTTCTCTTACCACAGTTCCTT,1550
10,GCACTCGGATGTTGGCCGTAGTTGTGGTTATAGTTG,1010
11,GCCACTATTTCCTGCCTTCTGCGGCTGAGAGTCCCA,1220
12,TTGTCACGTCCGGCACGCCGCGAACCGCAAGGAACC,1270
13,TTACCCCGGCGGAACGGAGGCCTGCGGTCGCGGCGG,941
14,GGCCTTCATTACACAGGATGCGGTTGAAATGCATCA,931
15,TGCGAGCACCCGGAAGCCGCTTGCGGGCTCCCGGAG,701
16,TTTGCTGCAGAAGGATGTGGTTTATTCAGGTTTGAC,932
17,CTTCTACTTCCTGCCCCGCCCCCAGCTGTGGTCACA,1490
18,AGTGGATAGCACTTCCTTCTCTTACCACAGTTCCTT,1020
19,AGTTGGTTCCTTCCGGTGGGTTTGTGGGCTTGGGGT,763
20,GCGCGGCGCGACCGGACGCTGCGGGCGGGGAAGAGG,734

row,Sequence,RUNX1 binding intensity
1,CGGGGCTTCCGGCGCGCTGCCTTGTGGGCACGGTAG,711
2,TTAGGCTCATGGGAAATGTGGTTTCTAAATCGCGGG,912
3,AGCGTTGTCTTCCGGCCTCAACCACTCAGCGACCGG,751
4,CCTGCCTTCCGTCTTCCAGGCAGAACCACAGAGAGG,1180
5,GTGCTCCTCGCTTCCTCCGCGGTCTTCCGAGCGGTC,1150
6,CCCACCCAGGAAGCCGTCCTAACCACAACAGCCCTC,4100
7,GTCAGGGGAACAGGATGTGGGTGGGAGCCAGCCCCA,729
8,CCAGAATGCAGGAAGTGCTGTGGTTTGACTTTGTTT,831
9,CTTCAAAGTCAGGAAACCGTTAAACCACACTGCATC,1100
10,CTGCCTTTCCTGCTAGGGTACAAACCACAGCCTTAG,1360
11,GAGGCCCAGGATGTGGCTGGAGGCCTGTGGTGGGAC,700
12,CTAACAGCAGGAAGTGCTTGGTGGTTTAGCACCTCA,664
13,GCTTACACTTCCTCCCTGAACCCCTGCGGTTTCACA,4160
14,TGCCTCCTCGTCACAGGATGTGGTCGCTGCACCCTG,788
15,CCCGGCCACTTCCGCCTATTGCGGGCGTCGGCTAGG,745
16,CCGCTGAGAACAGGATGTGGGTGTCAGGAGGTGAAG,765
17,TGACAGACCCGGAAATAAGAGGAGACCACACACTTG,894
18,CAAAGTGATGGGGGAAATGGTTGTGGTTTTGGGTGG,1180
19,GCCACAGCCGGAAGCAGGCTGACCACAAGTGCTAAG,1310
20,GTAAGTAGGCCAGGAAGTGGTCACTGCAGCATGTGA,722
